The values that follow come from PubChem BioAssay (NCATS).

Inconclusive results are not listed. A number with no mark means an inactive call. Active and inactive are the calls of the source. Unless noted, the call rests on the fitted dose curve; in most records, active means well fitted inhibition curve with a large enough effect; inconclusive means small, poorly fitted or top-dose-only effect; inactive means no such curve, though single readings can be large or run the other way.
Potency means the concentration at half of the fitted maximal effect.

A short description of the first test: NS1 protein of Zika virus - qHTS assay to identify small molecule inhibitors in human HEK 293 cells (AID 1347053). Further: nearly all actives have a fitted effect of over 55% in size.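 On activity change, negative = inhibition: plate controls were infected untreated cells for no effect and uninfected cells for full effect.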 The settings on record: HEK293 ZIKV MR766 infection, NS1 TR-FRET, 24 h; series mostly up to 46.1 µM; activity change, negative = inhibition: at the top concentration. The gist of the method:
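Following 20 h seeding, HEK 293 cells took compound, then 1 h later ZIKV MR766 (MOI = 0.5). Incubation ran 24 h at 37 C before TR-FRET detection of NS1; a drop in signal indicates inhibition.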
In general terms: qHTS replaces the single test concentration by a dilution series.
For `Cc1ccc(Cl)c(O)c1`, the “activity change, negative = inhibition” value was 5.6%.

For `O=[N+]([O-])c1c(Cl)c(Cl)cc(Cl)c1Cl`, the “activity change, negative = inhibition” value was -8.43% [at 92.8 µM].

Turning to `CC1=C(C(=O)O)N2C(=O)[C@@H](N)[C@H]2SC1`, the “activity change, negative = inhibition” value is -12.3% [at 20.1 µM].

On to `C=C1C[C@H]2[C@H]3CCC(=O)[C@@]3(C)CC[C@@H]2[C@@]2(C)C=CC(=O)C=C12`, for which the “activity change, negative = inhibition” value was 3.59%.

Consider `Cc1nc(-c2ccc(-c3ccc(C(=O)N4CCc5cc6c(cc54)C4(CCN(C)CC4)CO6)cc3)c(C)c2)no1`, for which the “activity change, negative = inhibition” value was 2.91%.

Turning to `O=C(O)COc1nc(Cl)c(Cl)cc1Cl`, the “activity change, negative = inhibition” value is 53.4% [at 92.8 µM].

Take `O=C(O)CNC(=O)c1c(O)c2ccccc2n(Cc2ccccc2)c1=O`: the “activity change, negative = inhibition” value is 1.93%.

For the molecule `CCCC[N+]1(C)[C@H]2CC(OC(=O)[C@H](CO)c3ccccc3)C[C@H]1[C@H]1O[C@H]12` (stereo partly specified), the “activity change, negative = inhibition” value is -0.166%.

With `CC(O)=C(C#N)C(=O)Nc1cc(Br)ccc1Br`, the “activity change, negative = inhibition” value was 1.69%.

For `Nc1ccc(Cl)cc1`, the “activity change, negative = inhibition” value is 2.33% [at 92.8 µM].

On to `Fc1cc(Br)ccc1CBr`, for which the “activity change, negative = inhibition” value was 0.737%.

As for `O=[N+]([O-])c1ncc[nH]1`, the “activity change, negative = inhibition” value is -1.51%.

In the case of `C[C@H]1CCCC=CC2C[C@H](O)C[C@@H]2[C@H](O)C=CC(=O)O1` (stereo partly specified), the “activity change, negative = inhibition” value was -117%.

In the case of `Nc1ccc(Sc2ccc(N)cc2)cc1`, the “activity change, negative = inhibition” value is -5.98% [at 92.8 µM].

With `C[C@]12COC(=O)C[C@@H]1CC[C@@H]1[C@H]2CC[C@@]2(C)[C@H]1CC[C@]2(C)O`, the “activity change, negative = inhibition” value was 0.742%.

As for `C[C@H]([C@H](O)CCC(C)(C)O)[C@H]1CC[C@@]2(O)C3=CC(=O)[C@@H]4C[C@@H](O)[C@@H](O)C[C@]4(C)[C@@H]3CC[C@]12C`, the “activity change, negative = inhibition” value was 10.6%.

Turning to `C[C@]12CCC(=O)C(O)=C1CC[C@@H]1[C@H]3CCC(=O)[C@@]3(C)CC[C@@H]12`, the “activity change, negative = inhibition” value was 13.6%.

As for `CC(=O)OCC1=C(C(=O)O)N2C(=O)[C@@H](N)[C@@H]2SC1`, the “activity change, negative = inhibition” value was 3.09%.

`C#C[C@]1(O)C=C[C@@H]2[C@@H]3CCC4=CC(=O)CC[C@@H]4[C@H]3CC[C@@]21CC`: the “activity change, negative = inhibition” value is 4.82%.

As for `Cc1cc(O)ccc1Cl`, the “activity change, negative = inhibition” value was -3.08%.

As for `COc1cccc2c1[C@]13CCN(CC4CC4)[C@H](C2)[C@]1(OC)CCC(=O)C3`, the “activity change, negative = inhibition” value was 7.37%.

For `CCCCOC(=O)c1ccccc1C(=O)OCc1ccccc1`, the “activity change, negative = inhibition” value is 2.72% [at 92.8 µM].

As to `CCCN1CCO[C@@H]2c3cc(O)ccc3OC[C@@H]21`, the “activity change, negative = inhibition” value is 5.88%.

For `CC1(N2CCC(n3c([C@@H]4CCCNC4)nc4ccccc43)CC2)CCCCCCC1`, the Potency was 20.9 µM (active).

Turning to `COc1cc2cc(c1Cl)N(C)C(=O)C[C@H](OC(=O)C(C)C)[C@]1(C)O[C@H]1[C@H](C)[C@@H]1C[C@@](O)(NC(=O)O1)[C@H](OC)C=CC=C(C)C2`, the “activity change, negative = inhibition” value is -49.1%.

As for `CN(C)NC(=O)CCC(=O)O`, the “activity change, negative = inhibition” value was 0.428%.

As for `CS(=O)(=O)c1ccc(C(=O)C2C(=O)CCCC2=O)c([N+](=O)[O-])c1`, the “activity change, negative = inhibition” value was -0.924% [at 92.8 µM].

For the molecule `C#CC1(O)CCC2C3CCC4=CC(=O)CCC4(C)C3CCC21C` (stereo unspecified), the “activity change, negative = inhibition” value is -1.91%.

For the molecule `CCN1C[C@]2(OC(=O)c3ccccc3NC(C)=O)CC[C@H](OC)[C@@]34[C@H]5CC6[C@@H](OC)C[C@](O)(C(C[C@@H]23)[C@@H]14)[C@@]5(O)[C@@H]6OC`, the “activity change, negative = inhibition” value is 0.313%.

With `CC(C)(C)NC[C@H](O)c1ccc(O)cc1Cl`, the “activity change, negative = inhibition” value was -3.97%.

Consider `COC(C)(C)CCCC(C)C/C=C/C(C)=C/C(=O)OC(C)C` (stereo unspecified), for which the “activity change, negative = inhibition” value was 0.678%.

In the case of `CC(=Cc1csc(C)n1)[C@@H]1C[C@H]2O[C@@H]2CCC[C@H](C)[C@@H](O)[C@@H](C)C(=O)C(C)(C)[C@@H](O)CC(=O)O1`, the “activity change, negative = inhibition” value was -68.9%.

As to `Cc1[nH]nc2ccc(-c3cncc(OC[C@@H](N)Cc4c[nH]c5ccccc45)c3)cc12`, the Potency was 5.9 µM (active).

For the molecule `CCOP(=O)(NC(C)C)Oc1ccc(SC)c(C)c1` (stereo unspecified), the “activity change, negative = inhibition” value was 100% [at 92.8 µM].

Take `O=[N+]([O-])c1ccc([As](=O)(O)O)cc1`: the “activity change, negative = inhibition” value was 2.06%.

In the case of `OCCCBr`, the “activity change, negative = inhibition” value is 0.722% [at 92.8 µM].

On to `O=[N+]([O-])/N=C1\NCCN1Cc1ccc(Cl)nc1`, for which the “activity change, negative = inhibition” value is -23.1%.

With `Nc1c(Cl)c(Cl)c(Cl)c(Cl)c1Cl`, the “activity change, negative = inhibition” value is -0.262% [at 92.8 µM].

The next test in a line: qHTS for Inhibitors of the Functional Ribonucleoprotein Complex (vRNP) of Lassa (LASV) Arenavirus: LASV Primary Screen - GLuc reporter signal (AID 1347082; calls by dose curve; tested in HEK293 reporter line; further: nearly all actives have a fitted effect of over 60% in size; on activity change, negative = inhibition: on the % scale 0 is the no-effect control and ±100 the full control effect). Conditions: LASV minigenome vRNP, Gaussia luciferase reporter; series mostly up to 57.5 µM; activity change, negative = inhibition: at the top concentration.
Regarding `Cc1ccc(Cl)c(O)c1`, the “activity change, negative = inhibition” value was -10.5%.

Turning to `O=[N+]([O-])c1c(Cl)c(Cl)cc(Cl)c1Cl`, the “activity change, negative = inhibition” value was -11.8% [at 115 µM].

As to `CC1=C(C(=O)O)N2C(=O)[C@@H](N)[C@H]2SC1`, the “activity change, negative = inhibition” value is 18.9% [at 24.7 µM].

`C=C1C[C@H]2[C@H]3CCC(=O)[C@@]3(C)CC[C@@H]2[C@@]2(C)C=CC(=O)C=C12`: the “activity change, negative = inhibition” value was -6.96%.

Consider `Cc1nc(-c2ccc(-c3ccc(C(=O)N4CCc5cc6c(cc54)C4(CCN(C)CC4)CO6)cc3)c(C)c2)no1`, for which the “activity change, negative = inhibition” value is 1.96%.

As for `O=C(O)COc1nc(Cl)c(Cl)cc1Cl`, the “activity change, negative = inhibition” value was 5.59% [at 115 µM].

`O=C(O)CNC(=O)c1c(O)c2ccccc2n(Cc2ccccc2)c1=O`: the “activity change, negative = inhibition” value was 4.73%.

Take `CCCC[N+]1(C)[C@H]2CC(OC(=O)[C@H](CO)c3ccccc3)C[C@H]1[C@H]1O[C@H]12` (stereo partly specified): the “activity change, negative = inhibition” value is 6.55%.

Consider `CC(O)=C(C#N)C(=O)Nc1cc(Br)ccc1Br`, for which the “activity change, negative = inhibition” value was 3.24%.

Turning to `Nc1ccc(Cl)cc1`, the “activity change, negative = inhibition” value was -14.4% [at 115 µM].

As for `Fc1cc(Br)ccc1CBr`, the “activity change, negative = inhibition” value is -1.47%.

Take `O=[N+]([O-])c1ncc[nH]1`: the “activity change, negative = inhibition” value is -3.7%.

In the case of `C[C@H]1CCCC=CC2C[C@H](O)C[C@@H]2[C@H](O)C=CC(=O)O1` (stereo partly specified), the Potency is 0.0273 µM (active).

As to `Nc1ccc(Sc2ccc(N)cc2)cc1`, the “activity change, negative = inhibition” value was -21.4% [at 115 µM].

Turning to `C[C@]12COC(=O)C[C@@H]1CC[C@@H]1[C@H]2CC[C@@]2(C)[C@H]1CC[C@]2(C)O`, the “activity change, negative = inhibition” value is -3.97%.

On to `C[C@H]([C@H](O)CCC(C)(C)O)[C@H]1CC[C@@]2(O)C3=CC(=O)[C@@H]4C[C@@H](O)[C@@H](O)C[C@]4(C)[C@@H]3CC[C@]12C`, for which the “activity change, negative = inhibition” value is 9.39%.

For the molecule `C[C@]12CCC(=O)C(O)=C1CC[C@@H]1[C@H]3CCC(=O)[C@@]3(C)CC[C@@H]12`, the “activity change, negative = inhibition” value is -24.2%.

Consider `CC(=O)OCC1=C(C(=O)O)N2C(=O)[C@@H](N)[C@@H]2SC1`, for which the “activity change, negative = inhibition” value is -6.81%.

For `C#C[C@]1(O)C=C[C@@H]2[C@@H]3CCC4=CC(=O)CC[C@@H]4[C@H]3CC[C@@]21CC`, the “activity change, negative = inhibition” value was -4.82%.

`Cc1cc(O)ccc1Cl`: the “activity change, negative = inhibition” value is 9.12%.

On to `COc1cccc2c1[C@]13CCN(CC4CC4)[C@H](C2)[C@]1(OC)CCC(=O)C3`, for which the “activity change, negative = inhibition” value is 0.435%.

As for `CCCCOC(=O)c1ccccc1C(=O)OCc1ccccc1`, the “activity change, negative = inhibition” value was 8.98% [at 115 µM].

For `CCCN1CCO[C@@H]2c3cc(O)ccc3OC[C@@H]21`, the “activity change, negative = inhibition” value is -1.33%.

Turning to `CC1(N2CCC(n3c([C@@H]4CCCNC4)nc4ccccc43)CC2)CCCCCCC1`, the “activity change, negative = inhibition” value is -19.5%.

As to `COc1cc2cc(c1Cl)N(C)C(=O)C[C@H](OC(=O)C(C)C)[C@]1(C)O[C@H]1[C@H](C)[C@@H]1C[C@@](O)(NC(=O)O1)[C@H](OC)C=CC=C(C)C2`, the “activity change, negative = inhibition” value is -44.7%.

As for `CN(C)NC(=O)CCC(=O)O`, the “activity change, negative = inhibition” value is 1.67%.

For the molecule `CS(=O)(=O)c1ccc(C(=O)C2C(=O)CCCC2=O)c([N+](=O)[O-])c1`, the “activity change, negative = inhibition” value is -21.1% [at 115 µM].

As to `C#CC1(O)CCC2C3CCC4=CC(=O)CCC4(C)C3CCC21C` (stereo unspecified), the “activity change, negative = inhibition” value was -3.6%.

On to `CCN1C[C@]2(OC(=O)c3ccccc3NC(C)=O)CC[C@H](OC)[C@@]34[C@H]5CC6[C@@H](OC)C[C@](O)(C(C[C@@H]23)[C@@H]14)[C@@]5(O)[C@@H]6OC`, for which the “activity change, negative = inhibition” value is -0.226%.

For `CC(C)(C)NC[C@H](O)c1ccc(O)cc1Cl`, the “activity change, negative = inhibition” value was -5.21%.

In the case of `COC(C)(C)CCCC(C)C/C=C/C(C)=C/C(=O)OC(C)C` (stereo unspecified), the “activity change, negative = inhibition” value is 2.99%.

For `CC(=Cc1csc(C)n1)[C@@H]1C[C@H]2O[C@@H]2CCC[C@H](C)[C@@H](O)[C@@H](C)C(=O)C(C)(C)[C@@H](O)CC(=O)O1`, the “activity change, negative = inhibition” value was -56.8%.

`Cc1[nH]nc2ccc(-c3cncc(OC[C@@H](N)Cc4c[nH]c5ccccc45)c3)cc12`: the Potency was 0.485 µM (active).

Regarding `CCOP(=O)(NC(C)C)Oc1ccc(SC)c(C)c1` (stereo unspecified), the “activity change, negative = inhibition” value is -14.3% [at 115 µM].

Take `O=[N+]([O-])c1ccc([As](=O)(O)O)cc1`: the “activity change, negative = inhibition” value is 6.81%.

For the molecule `OCCCBr`, the “activity change, negative = inhibition” value was -12.5% [at 115 µM].

`O=[N+]([O-])/N=C1\NCCN1Cc1ccc(Cl)nc1`: the “activity change, negative = inhibition” value was -2.41%.

Consider `Nc1c(Cl)c(Cl)c(Cl)c(Cl)c1Cl`, for which the “activity change, negative = inhibition” value was 21.1% [at 115 µM].
